# Laboratory results: PubChem BioAssay (NCI)
# About 83,000 compounds went through this panel and 20% of them were active in at least one assay; those are over-represented in the sample as a whole.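 Growth was measured after 48 h exposure to one concentration of compound in 96-well plates. Values under 10 count as active.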 Unmarked numbers belong to inactive results. Activity calls are given as the source filed them.
# Key:
# Assay in all cases: NCI-60 one-dose screen, 48 h (100 = growth as untreated, 0 = no growth, -100 = all killed)
# Conditions in all cases: 10 µM unless noted
# [1] = tested on: SR leukemia
# [2] = tested on: RPMI-8226 leukemia
# [3] = tested on: OVCAR-8 ovarian
# [4] = tested on: OVCAR-5 ovarian
# [5] = tested on: OVCAR-4 ovarian
# [6] = tested on: SK-OV-3 ovarian
# [7] = tested on: IGROV1 ovarian
# [8] = tested on: OVCAR-3 ovarian
# [9] = tested on: HS 578T breast
# [10] = tested on: NCI/ADR-RES ovarian
# [11] = tested on: T-47D breast
# [12] = tested on: BT-549 breast
# [13] = tested on: MDA-MB-435 melanoma
# [14] = tested on: SW-620 colon
# [15] = tested on: MCF7 breast
# [16] = tested on: HCT-116 colon
# [17] = tested on: HCC-2998 colon
# [18] = tested on: KM12 colon
SMILES,growth [1],growth [2] [%],growth [3],growth [4] [%],growth [5],growth [6],growth [7],growth [8],growth [9] [%],growth [10],growth [11] [%],growth [12] [%],growth [13],growth [14],growth [15],growth [16],growth [17] [%],growth [18] [%]
O=C(/C=C/c1cn(-c2ccccc2)nc1-c1ccc(Cl)cc1)c1ccc(F)cc1,40.8%,67.5,80.6%,99.3,71.9%,82.6%,81.1%,78.8%,95.7,69.8%,38.9,96,326%,75.4%,41.8%,41.1%,186,63.8
c1cnc2c(-c3nc4ccc5[nH]ncc5c4c4c3CCCC4)c[nH]c2c1,5.93% (active),34.5,23.8%,37.3,27.9%,51.5%,18%,26.4%,63.4,80.6%,38.1,72.5,51.9%,18.9%,9.3% (active),0.564% (active),54.7,26.9
COc1ccc(/C=C(\C#N)n2nnc3ccc(Cl)cc32)cc1,29.9%,67.8,48.8%,92,71.6%,108%,59.5%,-18.4% (active),74.4,39.3%,51.1,68,-22.8% (active),11.8%,18.6%,39%,87.3,39.3
CCOC(=O)c1ccc(NC(=O)c2nc(-c3cc(OC)c(OC)c(OC)c3)n(-c3ccc(Cl)cc3)n2)cc1,92.7%,82.1,91.5%,101,95.4%,94.3%,88.9%,99.7%,74.5,90.8%,77.6,74.6,88.9%,105%,86.7%,87.8%,107,94
COC(=O)c1c(C)c2n(c1C)C(=O)C(c1ccccc1)=C2,102%,88.5,79.2%,68.9,71.2%,80.8%,-8.44% (active),104%,103,86.8%,37.1,51.2,78.1%,93%,39%,74.2%,75.1,78.2
COc1cc2c(cc1OC)C(C)N(S(N)(=O)=O)CC2 (stereo unspecified),82.3%,96.4,97%,82.6,105%,103%,97.9%,99.2%,105,96.9%,93.1,91.8,110%,107%,103%,89.4%,98.1,112
COc1cc2ncnc(Nc3ccc(S(=O)(=O)Nc4cc(C)on4)cc3)c2cc1OCCCN1CCN(c2ccc(F)cc2)CC1,107%,114,103%,102,116%,93%,107%,87.6%,90.7,107%,89.6,119,105%,100%,96.8%,108%,115,107
Cn1cc(-c2ccc3nc(-c4ccc(CC(=O)ONc5cc(C(C)(C)C)on5)cc4)cnc3c2)cn1,15.5%,45.2,33.7%,66.1,35.4%,-17.1% (active),10.3%,48%,31,33.2%,24.2,29.6,34.4%,40.6%,53.1%,16.7%,41.8,11
COc1ccc(-c2cc(-c3cc(OC)c(OC)c(OC)c3)c(C#N)c(=O)n2CCCCC(=O)NO)cc1,13.3%,35.9,42.4%,76.6,67%,87.1%,60.2%,62.1%,45,38.8%,50.7,92.7,37.7%,47.9%,66.5%,25.1%,87.5,73.1
COC(=O)CC[C@H](C)[C@H]1CC[C@H]2[C@@H]3CC[C@@H]4CC5(CC[C@]4(C)[C@H]3CC(=O)[C@]12C)Nc1ccccc1NC5=NC(C)(C)C (stereo partly specified),50%,58.4,87.5%,89.1,57.5%,97%,93.8%,76%,88.7,94.9%,82.3,95.4,85.1%,69.7%,58.5%,28.3%,107,83
COC(=O)c1c2c(c(C)[n+]([O-])c1C)C(=O)C(NCc1cccc(OC)c1)=CC2=O,17.6%,33.1,-4.96% (active),67.6,-28.6% (active),89.6%,12.3%,-12.1% (active),82.7,8.5% (active),11.5,57.5,-70.6% (active),7.85% (active),0.247% (active),1.61% (active),22.3,22
CC(=O)Oc1ccc(C)cc1C,102%,102,110%,102,105%,106%,114%,111%,109,108%,97.9,90.8,113%,108%,77.7%,98.3%,112,103
CN(C)Cc1ccc(O)c(C(=O)O)c1,97.8%,104,108%,108,118%,106%,95.6%,111%,109,105%,109,112,107%,106%,107%,109%,109,108
CCOC(=O)c1csc(NC(=O)COc2ccc(/C=C3\Oc4ccccc4C3=O)cc2)n1,37.9%,79.5,84.7%,92.1,81.6%,138%,6.55% (active),93.2%,91.1,85.4%,97.5,88.3,58.6%,105%,69%,82.5%,106,88.7
O=c1c2ccccc2n2cnc3ccc(Cl)c1c32,44.9%,98.6,78.1%,81.6,82.6%,69.8%,55.5%,85.2%,84.8,86.7%,54.4,75.4,90.5%,79.2%,75%,65.7%,103,84.3
COCCn1cc(-c2csc(-c3cn(C)c4ccc(Br)cc34)n2)c2cccnc21,31.3%,60.7,56.3%,68.3,71%,71.9%,80.2%,80.3%,63,60%,17.6,64.6,61.2%,21.9%,50.2%,49.2%,25.7,23.8
COCCOc1cc2ncnc(N3CCN(c4cc(S(C)(=O)=O)c(C)cc4Cl)CC3)c2cc1OCCOC,77%,76,83.2%,109,103%,105%,98%,96.1%,90.6,83.2%,69.6,91.4,105%,110%,91.9%,103%,100,93.2
